In ChEMBL document CHEMBL3988442, “University of Dundee, Small-Polar-MMV Screening Library” (2021):
Screen size: about 53,000 compounds; about 900 (1.7%) showed an effect of 50% or more. The full list was thinned out, with strong results kept by preference.

tested on: Mycobacterium tuberculosis; test: Cornell - Phenotypic assay to identify agents that inhibit growth of Mycobacterium tuberculosis; format: functional; design: scale not given: direction of the effect not stated beside the values; conditions: 10 mM as filed; unlikely as a test dose

Row | Structure (SMILES) | Percent Effect
1 | CCN1CCN(C(C)(C)CNc2nc(C)cc(C3CCC3)n2)CC1 | 8.458%
2 | O=C(O)C(F)(F)F.O=C(O)C(F)(F)F.c1nc(CN2CCC3(CC2)COCCN3CC2CC2)c[nH]1 | 14.15%
3 | CC(C)c1cc(=O)[nH]c(-n2nc(C3CC3)cc2N)n1 | 108.3%
4 | Cc1nn(CCO)c(C)c1CNC1CCOc2ccccc21.Cl (centres undefined) | 28.69%
5 | COc1ccc(NC(=O)c2nc(C)sc2C(C)C)cn1 | 41.95%
6 | CCCNC(=O)c1cncc(CC2CCCN(C)C2)c1 (centres undefined) | -32.48%
7 | Cn1cnc2c1CCN(CCS(=O)(=O)c1ccc(Cl)cc1)C2 | -6.56%
8 | Cc1cnn(C2CN(Cc3nc(C(C)(C)C)no3)C2)c1 | -9.455%
9 | COCCNC(=O)CN1CCCC1c1c(C)nn(C)c1Cl (centres undefined) | -22.86%
10 | Cc1cc(-c2cc(N)c(=O)n(CC(=O)NCC3CCCCC3)n2)c(C)o1 | -31.85%
11 | CN1CCN(Cc2cn3c(n2)CN(Cc2ccncc2)CC3)CC1 | -19.75%
12 | Br.COc1ccc(OCCc2cc(C3CCN(CC(C)C)C3)n[nH]2)cc1 (centres undefined) | 44.88%
13 | O=C(c1cncs1)N1CCCC1c1ccn[nH]1 (centres undefined) | 104.4%
14 | CC1Cc2ccccc2N1Cc1occc1C(=O)NCC(=O)N(C)C (centres undefined) | 0.4209%
15 | Cc1ncncc1C(=O)N1CCOC(C(=O)NC2CCCC2)C1 (centres undefined) | -44.04%
16 | CC1c2ccc(F)cc2CCN1C(=O)c1nc(=O)[nH][nH]1 (centres undefined) | 10.03%
17 | Cc1nc(CN2CCC3(CC2)NC(=O)CC3c2ccncc2)cs1.O=C(O)C(F)(F)F.O=C(O)C(F)(F)F (centres undefined) | 21.18%
18 | Br.Cc1ccccc1OC1CCN(CC(=O)Nc2ccn(C)n2)CC1 | 51.43%
19 | COCCNc1cc(-c2ccccc2S(N)(=O)=O)c2cc[nH]c2n1 | 21.18%
20 | Cc1nc2c(NC(CC(C)(C)C)c3cccnc3)ncnc2o1 (centres undefined) | -7.649%
21 | Cc1cnc(NC(=O)c2csc(NC3CCCC3)n2)s1 | 99.29%
22 | CN1CCOC(CNCc2cnc(C(C)(C)C)s2)C1 (centres undefined) | 18.35%
23 | CC(C)Nc1ncnc2c1CCN(C(=O)c1ccncc1F)CC2.O=C(O)C(F)(F)F | -9.598%

Row | Structure (SMILES) | Percent Effect
24 | CS(=O)(=O)CCSc1n[nH]c(-c2ccc3c(c2)CCC3)n1 | 22.85%
25 | COc1ccc(CNCC2CCN(c3ccccc3OC)C2)cc1O (centres undefined) | 59.98%
26 | CCC(C(=O)Nc1ccc2nc(C)oc2c1)N1CCCC1=O (centres undefined) | -18.53%
27 | CCc1sc(-c2nnc(CNC(C)Cn3cc(C)cn3)o2)cc1C (centres undefined) | 15.55%
28 | Cc1ccc(CNCc2cccc(NC(=O)CCN3CCOCC3)c2)s1 | 14.02%
29 | COc1cccc(CN2CCCCCC2c2cccs2)c1O (centres undefined) | 38.44%
30 | COc1ccc2[nH]cc(-c3ccnc(NC4CCCC4)n3)c2c1 | 104.1%
31 | CCn1nccc1CN(C)c1[nH]cnc2nc(C)nc1-2 | 1.62%
32 | CCn1cnnc1CNC(=O)N1CCC(O)CC1 | -20.2%
33 | CCSCCNc1nc(-c2ccccn2)nc2c1c(C)nn2C | 51.67%
34 | COCCN1CCC2(CC1)CN(C(=O)Cc1cccnc1)CCO2.O=C(O)C(F)(F)F.O=C(O)C(F)(F)F | 26.19%
35 | O=C(O)C(F)(F)F.O=C(O)C(F)(F)F.c1csc(CN2CCC3(CC2)CCN(CC2CC2)CC3)n1 | -43.47%
36 | Cc1noc(-c2cnc(NC3CC3)nc2-c2ccco2)c1C | 21.85%
37 | Cc1nn(C)c(N2CCCN(C)CC2)c1CNC(=O)CC1CCCC1 | 23.58%
38 | CNc1cncc(C2CCCN2C(=O)CCn2ccnc2)n1 (centres undefined) | -11.08%
39 | CN(C1CCCCC1)S(=O)(=O)N1CCN(Cc2ccco2)CC1 | 2.513%
40 | CNc1[nH]nc(N)c1NC(=O)c1ccccc1 | 107.3%
41 | COCCn1ccc2c(NC(=O)c3n[nH]c4c3CCC4)cccc21 | 61.23%
42 | CCOc1cccc2c1OCC(C(=O)NS(=O)(=O)c1cncc(Br)c1)=C2 | 44.21%
43 | CSc1sc2c(O)cc(=O)[nH]c2c1C(N)=O | 28.59%
44 | COCCN1C(=O)[C@H]2CC[C@@H]1CN(Cc1nnc(C3CC3)o1)C2 | -7.325%
45 | CC(O)CN1CC(C)(C)CN(C(=O)CCc2ccccc2)CC1=O (centres undefined) | 4.925%
46 | CC1c2cccn2CCN1C(=O)CCc1nc(C2CC2)no1 (centres undefined) | 7.661%

Row | Structure (SMILES) | Percent Effect
47 | Cc1noc(C)c1-c1cccc(C2CN(S(=O)(=O)N(C)C)CCO2)n1 (centres undefined) | 37.24%
48 | COc1ccc(NC(=O)N2CCC(c3noc(C)n3)CC2)cc1C | 55.08%
49 | CCOc1cc([C@@H]2N[C@H](c3nccs3)Cc3ccsc32)ccc1OC | 39.28%
50 | O=C(O)c1ccnc2c(Br)cccc12 | 13.48%
51 | CN1C(=O)C2(CC(=O)Nc3[nH]ncc32)c2cc(Cl)ccc21 (centres undefined) | 9.602%
52 | COc1ccc(F)cc1CN(CC(N)=O)C(C)C | -0.4736%
53 | CS(=O)(=O)N1CCC(CNc2cc(Cl)ccc2C#N)CC1 | -6.261%
54 | O=C(CCc1ccco1)Nc1cc(C(F)(F)F)c[nH]c1=O | 7.769%
55 | CN1CCCC1c1cncc(C(=O)NCCN2CCCCC2)n1 (centres undefined) | 5.104%
56 | CC(C)c1ncncc1C(=O)N1CCN(Cc2ccsc2)CC1 | 5.12%
57 | Cc1nc2c(c(NCc3cnc4c(c3)CCC4)n1)CNC2 | 4.431%
58 | Cc1nn(C)c2nc(N(CCN(C)C)C3CCCC3)sc12 | 19.35%
59 | Cc1nc(Nc2nnc(C)s2)cc(C2CCCN2c2ccncc2)n1 (centres undefined) | -13.84%
60 | Cc1cc(C)nc(N2CCC(Cn3cc(C(=O)N(C)C)cn3)CC2)n1 | 9.732%
61 | O=C(c1cnc(-c2cccnc2)nc1)N1CCSCC1 | -5.308%
62 | O=C(c1ccncc1)N1CCC(Cc2cnc3[nH]ccc3c2)CC1 | -105.2%
63 | COc1cccc(CN2CCC(CO)(Cc3ccc(Cl)cc3)CC2)c1O | 91.19%
64 | COc1c(C)cnc(CN2CCCC2c2noc(C)n2)c1C (centres undefined) | -16.92%
65 | Cc1nc(C(=O)Nc2cccnc2)c(C(C)C)s1 | 51.63%
66 | CC(C)c1nc(-c2cc(C(=O)O)c3ccccn23)cs1 | 89.3%
67 | NC(=O)C1=NC2=NS(=O)(=O)c3ccccc3N2N1Cc1ccc(Br)cc1 | 106.5%
68 | O=C(c1cc(COc2ccc3c(c2)OCO3)[nH]n1)N1CCOCC1 | 35.93%
69 | Cc1cnc(N2CCC3(CC(=O)N(Cc4csc(C)n4)C3)C2)nc1.O=C(O)C(F)(F)F (centres undefined) | 10.64%
